39 compounds from ChEMBL document CHEMBL3988442, “University of Dundee, Small-Polar-MMV Screening Library” (2021) can be followed below.

Structures are written as SMILES.

The target in the test is AMP-activated protein kinase, AMPK (Homo sapiens) (UniProt P54646+O43741+P54619+Q9UGJ0+Q9Y478+Q13131+Q9UGI9). Description: AMP-dependent Kinase enzyme assay. An in vitro enzyme assay that detects ADP turnover that is directly proportional to AMPK activity. This uses naive AMPK that is activated during the assay with MK-8722. Conditions: 30 µM. Further details: scale not given: direction of the effect not stated beside the values. In kind it is functional.
For `Cc1nccn1CCN(C)C(=O)c1cn(CC2CCCCC2)nn1`, the Percent Effect amounted to 9.45%. As for `CCc1cc(=O)[nH]c(-c2ccc(NC(C)CN3CCOCC3)nc2)n1` (centres undefined), the figure is -2.92%; as for `Cc1nc(CN2CCN(CC(O)CN3CCOCC3)CC2)oc1C` (centres undefined), -2.09%; as for `CN(CCc1ccccc1)Cc1c(C2CCNCC2)[nH]c2ncccc12`, 7.86%. In the case of `Cc1noc(-c2ccc(N(C)Cc3nccs3)nc2)n1`, the Percent Effect came to 5.7%. Next, `CCc1noc(C(C)N2CCCN(Cc3noc(C4CC4)n3)CC2)n1` (centres undefined): 0.0834%. Next, `Cc1cc(C2CCCN(Cc3cccnc3)C2)n[nH]1` (centres undefined): -0.765%.

As to `O=C(CNc1ccc(OC2CCOC2)cc1)NCc1cccs1` (centres undefined), the Percent Effect is 9.41%. Take `Cc1cc(-c2cnc(N3CCN(C)CC3)nc2C(C)C)on1`: the Percent Effect was 16.2%. As for `CCc1nc(C2CCCN2Cc2ncc(C)c(OC)c2C)no1` (centres undefined), the figure is 0.391%; as for `CCC(=O)N1CCC(c2ncc(C(=O)Nc3ccccc3)c(C)n2)C1` (centres undefined), 8.33%. For `COC(=O)c1ccc(NC(=O)CCc2ccco2)cc1`, the Percent Effect worked out at 20.9%. Regarding `CCNC(=O)c1ccnc(N2CCCC(COc3ccccc3C)C2)c1` (centres undefined), the Percent Effect is -0.143%. As for `COCCN1C(=O)[C@H]2CC[C@@H]1CN(S(=O)(=O)c1cccc(Cl)c1)C2`, the figure is 27.4%; as for `CCC[C@@H]1CN(Cc2cnc(-c3cccs3)nc2)C[C@H]1C(=O)O`, -8.24%; as for `O=C(NCc1cccnc1N1CCCC(O)C1)c1ccc2[nH]nnc2c1` (centres undefined), -3.08%. Next, `CC1CCC(O)(CSc2nnnn2C)CC1` (centres undefined): 3.45%. Next, `COc1nsc2nc(C3CCCN3c3ncccn3)ccc12` (centres undefined): 13.7%. Regarding `O=C(CC1CCCC1)NCCS(=O)(=O)N1CCN(c2ccccn2)CC1`, the Percent Effect was -2.11%. As for `O=S(=O)(NCc1cn2ccccc2n1)N1CCOCC1`, the figure is 9.32%. Next, `Cc1cc(N2CCC(n3cc(CCCO)nn3)CC2)ccn1`: 2.02%; `CCN(Cc1nc(Cc2ccccc2)no1)C1CC1`: 9.85%. As for `COCCN(Cc1nccs1)c1nc2c(s1)c(C)nn2C`, the figure is -10%; as for `O=C(CCn1ccnc1)N1CC[C@H](Oc2cccc(F)c2)[C@@H](O)CC1`, -2.81%.

As for `Cn1nc2c(c1NC(=O)c1ccc(Cl)s1)CCC2`, the Percent Effect turned out to be 0.899%. Next, `O=C(Cn1ccnc1)N1CC[C@H](Oc2cccc(F)c2)[C@@H](O)CC1`: 8.87%; `NC(=O)C1CCN(CCCNC(=O)Nc2nccs2)CC1`: 5.68%. For the compound `COc1ccnc(CNc2nc(C)nc3ccsc23)c1`, the Percent Effect is -0.808%. Consider `c1c[nH]c(-c2cn(CCSc3cnn[nH]3)nn2)n1`, for which the Percent Effect is -8.05%. For `CCN(C)Cc1cccc(CNC(=O)CSCc2ccccn2)c1`, the Percent Effect is 4.61%.

Consider `Cc1ccc(OCCn2cnc3oc(C)c(C(=O)O)c3c2=O)cc1`, for which the Percent Effect was determined as 15.5%. Next, `CN(C)CCN(Cc1ccc(C#N)cc1)C(=O)c1ccn(C)c(=O)c1`: 15.4%. As for `CS(=O)(=O)NCCN1CCSCC1c1ccc(Cl)cc1` (centres undefined), the Percent Effect was 1.33%. As for `Cc1cc(F)ccc1N1CCCC(NC(=O)CCc2ccncc2)C1` (centres undefined), the figure is 14.9%; as for `Cc1noc(C)c1CN1CCCC1c1nnc2ccccn12` (centres undefined), -3.49%; as for `NC(=O)CN1CCC(c2noc3cc(F)ccc23)CC1`, 12.7%.

For `CCOC(=O)c1n[nH]cc1CN1CCOC(Cc2ccccc2)C1` (centres undefined), the Percent Effect was -0.201%. In the case of `O=C(c1cnccn1)N1CCCC(C2=Nc3ccccc3S(=O)(=O)N2)C1` (centres undefined), the Percent Effect was 22%. Next, `O=S(=O)(NCCCn1cncn1)c1ccc2c(c1)CCC2`: 8.86%.
